Experimental data reported in the supplement of paper PMC7411054.

Experiments:
Details in all cases: treatment time: 24 h
A549-ACTB-RAB5A [1] = experiment: lowest phenotypically active concentration; higher = less potent
Method in brief: (§1)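 After 24 h at 0.3, 1, 3 or 9 µM, with four wells per treatment, fifteen gene-edited A549, HepG2 and WPMY1 reporter lines carrying BFP, GFP and RFP/FusionRed were imaged live. Each well's live-cell features were expressed relative to solvent control wells. Deviation required ≥3 of 4 wells past the 95th percentile of control Euclidean distances, and reproducibility a median replicate Pearson correlation over the 95th percentile of non-replicates. Phenotypic activity rested on both.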

A549-TUBA1B-RELA [2] = experiment: as above
Method in brief: as §1

WPMY1-GM130-SQSTM1 [3] = experiment: as above
Method in brief: as §1

A549-ACTB-RAB5A [4] = experiment: phenotypically active (imaging signature differs from DMSO and reproducible) at any of 0.3-9 uM (binary (1 = active, 0 = inactive)); higher = active
Method in brief: as §1

A549-CANX-COX4 = experiment: as above
Method in brief: as §1

A549-GM130-SQSTM1 [5] = experiment: as above
Method in brief: as §1

A549-TP53BP1-CLTA = experiment: as above
Method in brief: as §1

A549-TUBA1B-RELA [6] = experiment: as above
Method in brief: as §1

HepG2-ACTB-RAB5A [7] = experiment: as above
Method in brief: as §1

HepG2-CANX-COX4 = experiment: as above
Method in brief: as §1

HepG2-GM130-SQSTM1 = experiment: as above
Method in brief: as §1

HepG2-TP53BP1-CLTA = experiment: as above
Method in brief: as §1

HepG2-TUBA1B-RELA = experiment: as above
Method in brief: as §1

WPMY1-ACTB-RAB5A = experiment: as above
Method in brief: as §1

WPMY1-CANX-COX4 = experiment: as above
Method in brief: as §1

WPMY1-GM130-SQSTM1 [8] = experiment: as above
Method in brief: as §1

WPMY1-TP53BP1-CLTA = experiment: as above
Method in brief: as §1

WPMY1-TUBA1B-RELA = experiment: as above
Method in brief: as §1

A549-GM130-SQSTM1 [9] = experiment: lowest phenotypically active concentration; higher = less potent
Method in brief: as §1

HepG2-ACTB-RAB5A [10] = experiment: as above
Method in brief: as §1

CC1(CN2CCC(n3c(=O)[nH]c4ccccc43)CC2)OCc2ccccc2-n2cccc21 (stereo unspecified)
9 µM: lowest phenotypically active concentration (A549-ACTB-RAB5A [1]) | lowest phenotypically active concentration (A549-TUBA1B-RELA [2])
active: phenotypically active (A549-ACTB-RAB5A [4]) 1 | phenotypically active (A549-TUBA1B-RELA [6]) 1 | phenotypically active (WPMY1-GM130-SQSTM1 [8]) 1
inactive: phenotypically active (A549-CANX-COX4) 0 | phenotypically active (A549-GM130-SQSTM1 [5]) 0 | phenotypically active (A549-TP53BP1-CLTA) 0 | phenotypically active (HepG2-ACTB-RAB5A [7]) 0 | phenotypically active (HepG2-CANX-COX4) 0 | phenotypically active (HepG2-GM130-SQSTM1) 0 | phenotypically active (HepG2-TP53BP1-CLTA) 0 | phenotypically active (HepG2-TUBA1B-RELA) 0 | phenotypically active (WPMY1-ACTB-RAB5A) 0 | phenotypically active (WPMY1-CANX-COX4) 0 | phenotypically active (WPMY1-TP53BP1-CLTA) 0 | phenotypically active (WPMY1-TUBA1B-RELA) 0
3 µM: lowest phenotypically active concentration (WPMY1-GM130-SQSTM1 [3])

CC(C)c1nc(CN(C)C(=O)N[C@H](C(=O)N[C@@H](Cc2ccccc2)C[C@H](O)[C@H](Cc2ccccc2)NC(=O)OCc2cncs2)C(C)C)cs1 [ritonavir]
9 µM: lowest phenotypically active concentration (A549-ACTB-RAB5A [1]) | lowest phenotypically active concentration (A549-GM130-SQSTM1 [9])
active: phenotypically active (A549-ACTB-RAB5A [4]) 1 | phenotypically active (A549-GM130-SQSTM1 [5]) 1 | phenotypically active (HepG2-GM130-SQSTM1) 1
inactive: phenotypically active (A549-CANX-COX4) 0 | phenotypically active (A549-TP53BP1-CLTA) 0 | phenotypically active (A549-TUBA1B-RELA [6]) 0 | phenotypically active (HepG2-ACTB-RAB5A [7]) 0 | phenotypically active (HepG2-CANX-COX4) 0 | phenotypically active (HepG2-TP53BP1-CLTA) 0 | phenotypically active (HepG2-TUBA1B-RELA) 0 | phenotypically active (WPMY1-ACTB-RAB5A) 0 | phenotypically active (WPMY1-CANX-COX4) 0 | phenotypically active (WPMY1-GM130-SQSTM1 [8]) 0 | phenotypically active (WPMY1-TP53BP1-CLTA) 0 | phenotypically active (WPMY1-TUBA1B-RELA) 0

NC(=O)[C@@H](CCC(F)(F)F)N(Cc1ccc(-c2ncon2)cc1F)S(=O)(=O)c1ccc(Cl)cc1 [avagacestat]
active: phenotypically active (A549-ACTB-RAB5A [4]) 1 | phenotypically active (HepG2-ACTB-RAB5A [7]) 1
9 µM: lowest phenotypically active concentration (A549-ACTB-RAB5A [1]) | lowest phenotypically active concentration (HepG2-ACTB-RAB5A [10])
inactive: phenotypically active (A549-CANX-COX4) 0 | phenotypically active (A549-GM130-SQSTM1 [5]) 0 | phenotypically active (A549-TP53BP1-CLTA) 0 | phenotypically active (A549-TUBA1B-RELA [6]) 0 | phenotypically active (HepG2-CANX-COX4) 0 | phenotypically active (HepG2-GM130-SQSTM1) 0 | phenotypically active (HepG2-TP53BP1-CLTA) 0 | phenotypically active (HepG2-TUBA1B-RELA) 0 | phenotypically active (WPMY1-ACTB-RAB5A) 0 | phenotypically active (WPMY1-CANX-COX4) 0 | phenotypically active (WPMY1-GM130-SQSTM1 [8]) 0 | phenotypically active (WPMY1-TP53BP1-CLTA) 0 | phenotypically active (WPMY1-TUBA1B-RELA) 0

O=C(/C=C/c1ccc2ccccc2n1)c1ccncc1
9 µM: lowest phenotypically active concentration (A549-ACTB-RAB5A [1]) | lowest phenotypically active concentration (A549-TUBA1B-RELA [2]) | lowest phenotypically active concentration (WPMY1-GM130-SQSTM1 [3])
inactive: phenotypically active (A549-CANX-COX4) 0 | phenotypically active (A549-GM130-SQSTM1 [5]) 0 | phenotypically active (A549-TP53BP1-CLTA) 0 | phenotypically active (HepG2-CANX-COX4) 0 | phenotypically active (HepG2-TP53BP1-CLTA) 0 | phenotypically active (WPMY1-CANX-COX4) 0
3 µM: lowest phenotypically active concentration (HepG2-ACTB-RAB5A [10])
active: phenotypically active (A549-ACTB-RAB5A [4]) 1 | phenotypically active (A549-TUBA1B-RELA [6]) 1 | phenotypically active (HepG2-ACTB-RAB5A [7]) 1 | phenotypically active (HepG2-GM130-SQSTM1) 1 | phenotypically active (HepG2-TUBA1B-RELA) 1 | phenotypically active (WPMY1-ACTB-RAB5A) 1 | phenotypically active (WPMY1-GM130-SQSTM1 [8]) 1 | phenotypically active (WPMY1-TP53BP1-CLTA) 1 | phenotypically active (WPMY1-TUBA1B-RELA) 1

CCC(C)(C)C(=O)O[C@H]1C[C@@H](C)C=C2C=C[C@H](C)[C@H](CC[C@@H]3C[C@@H](O)CC(=O)O3)[C@H]21 [Simvastatin]
inactive: phenotypically active (A549-CANX-COX4) 0 | phenotypically active (A549-GM130-SQSTM1 [5]) 0 | phenotypically active (A549-TUBA1B-RELA [6]) 0
3 µM: lowest phenotypically active concentration (A549-ACTB-RAB5A [1])
1 µM: lowest phenotypically active concentration (HepG2-ACTB-RAB5A [10]) | lowest phenotypically active concentration (WPMY1-GM130-SQSTM1 [3])
active: phenotypically active (A549-ACTB-RAB5A [4]) 1 | phenotypically active (A549-TP53BP1-CLTA) 1 | phenotypically active (HepG2-ACTB-RAB5A [7]) 1 | phenotypically active (HepG2-CANX-COX4) 1 | phenotypically active (HepG2-GM130-SQSTM1) 1 | phenotypically active (HepG2-TP53BP1-CLTA) 1 | phenotypically active (HepG2-TUBA1B-RELA) 1 | phenotypically active (WPMY1-ACTB-RAB5A) 1 | phenotypically active (WPMY1-CANX-COX4) 1 | phenotypically active (WPMY1-GM130-SQSTM1 [8]) 1 | phenotypically active (WPMY1-TP53BP1-CLTA) 1 | phenotypically active (WPMY1-TUBA1B-RELA) 1

CCOC(=O)c1c2c3c(cccc3[nH]c1=O)C(=O)c1ccccc1-2
active: phenotypically active (A549-ACTB-RAB5A [4]) 1 | phenotypically active (A549-GM130-SQSTM1 [5]) 1 | phenotypically active (HepG2-TP53BP1-CLTA) 1
1 µM: lowest phenotypically active concentration (A549-ACTB-RAB5A [1]) | lowest phenotypically active concentration (A549-GM130-SQSTM1 [9])
inactive: phenotypically active (A549-CANX-COX4) 0 | phenotypically active (A549-TP53BP1-CLTA) 0 | phenotypically active (A549-TUBA1B-RELA [6]) 0 | phenotypically active (HepG2-ACTB-RAB5A [7]) 0 | phenotypically active (HepG2-CANX-COX4) 0 | phenotypically active (HepG2-GM130-SQSTM1) 0 | phenotypically active (HepG2-TUBA1B-RELA) 0 | phenotypically active (WPMY1-ACTB-RAB5A) 0 | phenotypically active (WPMY1-CANX-COX4) 0 | phenotypically active (WPMY1-GM130-SQSTM1 [8]) 0 | phenotypically active (WPMY1-TP53BP1-CLTA) 0 | phenotypically active (WPMY1-TUBA1B-RELA) 0
